These results are taken from PubChem BioAssay (NCI).

The panel holds about 83,000 compounds, 20% with a hit somewhere; the sample as a whole holds those more often.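 Activity criterion: percent growth below 10, measured after cells in 96-well plates were exposed to a single compound concentration for 48 hours.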 The source made the active and inactive calls.

In this experiment the test system is HCT-116 colon. The experiment is described as follows: NCI-60 one-dose screen, 48 h (100 = growth as untreated, 0 = no growth, -100 = all killed). The conditions noted are these: 10 µM unless noted.
For the compound `CCOC(=O)c1cnc2c(-c3ccc(Cl)c(Cl)c3)cnn2c1`, the growth was 62.7% (inactive).

In the case of `CCCc1[nH]c(-c2cc(N)ccc2Cl)c2c1C(=O)CCCC2`, the growth was 95.2% (inactive).

Regarding `O=C(Nc1ccc(N=Cc2c(O)[nH]c3ccccc23)cc1)Nc1ccc(S(=O)(=O)Nc2ncccn2)cc1`, the growth was 92.7% (inactive).

As to `Cc1ccc(NC(=O)Nc2nc3ccc([N+](=O)[O-])cc3s2)cc1`, the growth was 1.1% (active).

Consider `COc1ccc(C2C(C#N)=C(/N=C/c3ccc(Cl)cc3)Oc3c2sc2c(C)cccc32)cc1` (configuration not stated), for which the growth was 13.4% (inactive).

`Cc1ccc2c(n1)C(=O)C(Cl)=C(Nc1ccc(C(F)(F)F)cc1)C2=O`: the growth was 1.42% (active).

Take `Brc1cc(-c2cc(-c3ccc4c(c3)OCCO4)[nH]n2)cs1`: the growth is 41.5% (inactive).

For the compound `CN(C)c1cccc2c(S(=O)(=O)Nc3cccc(-c4csc(NC(=O)CCCCCN5CCN(CCO)CC5)n4)c3)cccc12`, the growth was 36.2% (inactive).

Regarding `CC1=C(C)C(=O)C(Nc2cccc(C(=O)OC(C)(C)C)c2)=CC1=O`, the growth was 75.2% (inactive).

For `C=C(C)[C@@H]1CC[C@]2(C(=O)O)CC[C@]3(C)[C@H](CC[C@@H]4[C@@]5(C)C/C(=C/c6ccccn6)C(=O)C(C)(C)[C@@H]5CC[C@]43C)[C@@H]12`, the growth is 13.5% (inactive).

Take `Nc1ccc(Nc2ncnc3sc4c(c23)CCN(Cc2ccccc2)C4)cc1`: the growth is 96.9% (inactive).

Regarding `Cc1ccsc1[C@H]1c2[nH]c3ccccc3c2C[C@H]2C(=O)N(CCCCCCC(=O)NO)CC(=O)N12`, the growth was 68.1% (inactive).

As to `C=C(C)[C@@H]1CC[C@]2(COCCCNCCCN)CC[C@]3(C)[C@H](CC[C@@H]4[C@@]5(C)CC[C@H](O)C(C)(C)[C@@H]5CC[C@]43C)[C@@H]12`, the growth was -86.5% (active).

Consider `C#C[C@]1(O)CC[C@H]2[C@@H]3CC=C4c5sc(NCc6ccccc6)nc5CC[C@]4(C)[C@H]3CC[C@@]21C`, for which the growth was 12.5% (inactive).

`Clc1ccc(CSc2nnc(-c3ccc(Cl)cc3)n2-c2ccccc2)cc1`: the growth is 75.3% (inactive).

Turning to `Cc1ccc(C(=O)CSc2nc3ccccc3c(=O)n2C)cc1`, the growth is 89.2% (inactive).

As for `CCn1c2ccc(/C=N/N(C)S(=O)(=O)CCN(C)C)cc2c2cc(/C=N/N(C)S(=O)(=O)CCN(C)C)ccc21`, the growth is 14.3% (inactive).

Take `CN1CCN(c2ccc(Nc3nc(NCCCNS(=O)(=O)c4ccc(Cl)cc4)c4sccc4n3)cc2)CC1`: the growth was 1.81% (active).

For `CCCCCCCCCCCC(=O)NC(C)(C)C(=O)N1CCCC1C(=O)NC(C)(C)C(=O)NC(C)(C)C(=O)N1CCCC1C(=O)NC(C)(C)C(=O)NC(C)(C)C(=O)N1CCCC1C(=O)NC(C)C(=O)NCCC(=O)NC(C)C(=O)NC(C)(C)C(=O)NC(C)(C)C(=O)NC(C)(C)C(=O)NCCC(=O)NC(C)(C)C(=O)NC(C)(C)C(=O)NC(C)(C)C(=O)NC(C)C(=O)NCCC(=O)O` (configuration not stated), the growth was -94.8% (active).

As to `O=C(CCCCCCN1CC(=O)N2[C@@H](c3ccc(Cl)s3)c3[nH]c4ccccc4c3C[C@H]2C1=O)NO`, the growth is 13% (inactive).

Consider `Clc1cccc(/C=N/Nc2nc(N/N=C/c3cccc(Cl)c3)nc(N3CCCCC3)n2)c1`, for which the growth is 97.2% (inactive).

For `COc1ccc(Cn2cc(C#N)c(N)c2C(C)=O)cc1`, the growth is 108% (inactive).

As for `C#Cc1nc(/C=C\CCCCCCC(=O)NO)cs1`, the growth was 20.5% (inactive).

In the case of `CC1(C)CC[C@]2(C(=O)O)CC[C@]3(C)C(=CC[C@@H]4[C@@]5(C)CC[C@H](NOCCCN)C(C)(C)[C@@H]5CC[C@]43C)[C@@H]2C1`, the growth is 57.2% (inactive).

Turning to `CCC(=C(c1ccc(OCCN2CCCCCC2)cc1)c1ccc(OCCN2CCCCCC2)cc1)c1ccc(Cl)cc1`, the growth is -88.9% (active).

Turning to `O=C(/C=C/c1ccccc1)c1cccc(O)c1`, the growth was 80% (inactive).

As to `O=C(/C=C/c1cccc(F)c1)c1cccc(OCCCOc2cccc(C(=O)/C=C/c3cccc(F)c3)c2)c1`, the growth is -80.3% (active).

Turning to `Brc1ccc2[nH]cc(-c3nn4cc(-c5nccs5)nc4s3)c2c1`, the growth was -81.7% (active).

With `CN1CCN(c2ccc(Nc3nc(NCCCNS(=O)(=O)c4ccc(F)cc4)c4sccc4n3)cc2)CC1`, the growth was 20.8% (inactive).

As for `N#Cc1c(-c2cccs2)cc(-c2cnccn2)nc1SCC(=O)N/N=C/c1ccncc1`, the growth was 101% (inactive).

Regarding `CN(C)c1ccc(-c2cc(-c3c[nH]c4ccccc34)nc(N)c2C#N)cc1`, the growth was 14.5% (inactive).

`O=C(CSc1nc2ccccc2c(=O)n1-c1ccccc1)N/N=C/c1ccc(Oc2ccc(Br)cc2)cc1`: the growth was 7.81% (active).
